Hit rate of the full screen: of about 420,000 compounds, about 64,000 (15%) were called active. Not shown: some 27% with an inconclusive outcome. Calls come from the whole dose curve; as a rule, active = well fitted inhibition curve with a large enough effect; inconclusive = small, poorly fitted or top-dose-only effect; inactive = flat fitted curve, though single readings scatter. The list is a sample of the results. Entries that show only a call come without a potency.
Potency is the fitted concentration of half-maximal effect.

This test can be described thus: qHTS for Inhibitors of human tyrosyl-DNA phosphodiesterase 1 (TDP1): qHTS in cells in absence of CPT. Note: nearly all actives have a fitted effect of over 55% in size. Particulars: DT40 Tdp1-/- hTDP1 cells, no CPT, ATP luminescence, 48 h; activity change, negative = growth inhibition: at 46.2 µM (top of the series). The gist of the method:
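DT40 Tdp1-/-;hTDP1 cells, no CPT (DMSO vehicle only), 400 cells/well; compounds pin-transferred; ≥48 hr, 37 °C; CellTiter-Glo 30 min RT dark, luminescence read.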
With `COC(=O)Cn1nc(-c2ccccc2)c2cc(Cl)ccc21`, the Potency result was “inactive”.

In the case of `O=C(CN1C(=O)CCC1=O)Nc1ccc(S(=O)(=O)N2CCOCC2)cc1`, the Potency entry is “inactive”.

In the case of `CCC(C)NC(=O)C1CCCN(C(=O)NC2CCCCC2)C1` (stereo not given), the Potency entry is “inactive”.

Turning to `COc1ccc(OCC(O)CNCCNc2nccc(C(F)(F)F)n2)cc1` (stereo not given), the Potency entry is “inactive”.

In the case of `CC(=O)c1cccc(-c2cnc3c(NC=O)cc(-c4ccc(N(C)C)cc4)cn23)c1`, the Potency was 8.2 µM (active).

Take `FC(F)Oc1ccccc1NC(=S)Nc1cccc(Cl)c1Cl`: the Potency result is “inactive”.

`CN(CCO)S(=O)(=O)c1ccc2c(c1)C(=O)c1cc(S(=O)(=O)N(C)CCO)ccc1-2`: the Potency result is “inactive”.

`COC(=O)[C@@H](NC(=O)Nc1cc(Cl)ccc1C)C(C)C`: the Potency entry was “inactive”.

As to `CC(Oc1ccc(Cl)cc1)C(=O)OCC(=O)Nc1ncc(Cl)cc1Cl` (stereo not given), the Potency result was “inactive”.

On to `Cc1ccccc1N1CCN(C2CCCN(C(=O)c3ocnc3C)C2)CC1` (stereo not given), for which the Potency result was “inactive”.

Consider `O=C(CN1CCN(C(=O)c2ccco2)CC1)Nc1ccc2c(c1)OCO2`, for which the Potency entry is “inactive”.

Consider `O=C(CSc1nnc(-c2ccc(NS(=O)(=O)c3ccccc3)cc2)o1)NCC1CCCO1` (stereo not given), for which the Potency result is “inactive”.

In the case of `CC(C)(C)OC(=O)N1CCC(NC(=O)c2[nH]cnc2C(=O)N[C@@H](Cc2ccccc2)C(=O)OCc2ccccc2)CC1`, the Potency is 13 µM (active).

For the compound `COc1ccc(N2CCN(C(=O)c3ccc4c(Cl)c5c(nc4c3)CCCC5)CC2)cc1`, the Potency was 20.6 µM (active).

For `COC(C[C@H](O)CC(=O)COCc1ccccc1)OC`, the Potency entry was “inactive”.

As for `CC(=O)Nc1nc(N(C)C)nc(N(C)C)n1`, the Potency entry was “inactive”.

Take `Cc1ccc(S(=O)(=O)c2nc(-c3cccs3)oc2N2CCCCC2)cc1`: the Potency was 23.1 µM (active).

For `Cc1ccc(NS(=O)(=O)c2cccs2)cc1S(=O)(=O)N1CCCCCC1`, the Potency entry was “inactive”.

`COc1ccc(/C=C2/C(=O)N(c3ccccc3)N=C2C)c(OC)c1`: the Potency result is “inactive”.

With `COC(=O)CCNc1ccc2c(c1)OCCO2`, the Potency result was “inactive”.

With `Cc1ccc(-c2csc3nnc(SCC(=O)NCc4ccco4)n23)cc1`, the Potency result was “inactive”.

For the compound `Cc1cccc(NC(=O)c2sc3nc4c(c(-c5ccco5)c3c2N)CCC4)c1`, the Potency is 25.9 µM (active).

For the compound `CC(NC(=O)c1ccccc1SCC(=O)N1CCCC1)c1ccccc1` (stereo not given), the Potency result was “inactive”.

For `CC(C)N1C[C@@H](NCc2ccccc2O)C[C@H]1C(=O)N1CCN(c2cccc(C(F)(F)F)c2)CC1`, the Potency is 18.4 µM (active).

As for `COc1ccccc1CNS(=O)(=O)c1c(C)[nH]c(C)c1C(=O)N1CCCCC1`, the Potency entry was “inactive”.

As to `COc1ccc(NC(=O)C2=C(C)NC(=O)NC2c2ccccc2[N+](=O)[O-])cc1` (stereo not given), the Potency entry is “inactive”.

Turning to `Cc1nn(-c2ccccc2)c2sc(C(=O)N(Cc3ccco3)C(C)C(=O)NC(C)(C)C)cc12` (stereo not given), the Potency is 14.6 µM (active).

Turning to `Cc1ccc(NC(=O)c2cc(S(=O)(=O)NCCC3=CCCCC3)ccc2F)cc1C`, the Potency is 25.9 µM (active).

With `CCc1ccccc1NC(=O)c1ccc2c(c1)CCN2S(C)(=O)=O`, the Potency result was “inactive”.

Regarding `CC(C)[C@H](NC(=O)N1CCn2c1nc1ccccc12)C(=O)NC1CC1`, the Potency entry is “inactive”.

With `CCc1ccc(OC2(C)CCN(CCOc3ccc(C)cc3)C2)cc1` (stereo not given), the Potency result was “inactive”.

As for `CCOc1ncccc1C(=O)NNC(=O)c1cccc(S(=O)(=O)Nc2ccccc2OC)c1`, the Potency entry is “inactive”.

Take `CCn1c(CC(=O)Nc2ccccc2)nnc1SCC(=O)N1CCOCC1`: the Potency entry was “inactive”.

For `CCOc1ccc(NC(=O)c2cccc3c2C(=O)N(CC2CCCO2)C3)cc1` (stereo not given), the Potency entry is “inactive”.

Turning to `CN1/C(=c2/s/c(=C3/C(=O)N(c4ccccc4)NC3=Nc3ccccc3)n(C)c2=O)C(C)(C)c2ccccc21`, the Potency is 11.6 µM (active).

Regarding `Cc1ccc2nc(COc3ccccc3NC(=O)Nc3ccc(F)c(Cl)c3)cc(=O)n2c1`, the Potency is 14.6 µM (active).

Take `O=C(COC(=O)c1ccc(F)cc1)NCC1COc2ccccc2O1` (stereo not given): the Potency entry is “inactive”.

`CCOc1ccc(NC(=O)CC2NCCNC2=O)cc1` (stereo not given): the Potency entry is “inactive”.

Consider `COc1ccc(-n2nnnc2-c2nc3ccccc3s2)cc1`, for which the Potency result is “inactive”.

`CO[C@H]1[C@H](NC(=O)C(C)C)c2ccccc2C12CCN(Cc1cnc(N(C)C)s1)CC2`: the Potency entry was “inactive”.

Consider `Cc1ccc(CCNC(=O)c2nnc(Cc3cccc(F)c3)o2)cc1`, for which the Potency result is “inactive”.

`CCN(CC(=O)N1CCCC1)S(=O)(=O)c1ccc(F)cc1`: the Potency entry was “inactive”.

With `COc1ccc2oc(=O)c(C(=O)NCc3ccccn3)cc2c1`, the Potency result is “inactive”.

In the case of `CCC(=O)N1CCc2cc(S(=O)(=O)CCC(=O)N3CCN(c4ccccc4F)CC3)ccc21`, the Potency entry was “inactive”.

Turning to `COC(=O)Nc1ccc(S(=O)(=O)N(C)CC(F)(F)C(F)F)cc1`, the Potency result was “inactive”.

Regarding `CC1(C)CC(=O)C=C(NCCCNC2CCCCC2)C1`, the Potency entry is “inactive”.

As for `Cc1ccc(C)c(N2CCN(C(=O)CCCCn3c(=O)[nH]c4ccccc4c3=O)CC2)c1`, the Potency is 20.6 µM (active).

Turning to `Cc1ccc2nc(NC(=O)CSc3nc(=O)n(CCCN(C)C)c4c3CCC4)sc2c1`, the Potency is 13 µM (active).

Regarding `COc1ccc(C(=O)O)cc1S(=O)(=O)NC1CCN(Cc2ccccc2)CC1`, the Potency result is “inactive”.

`CC1CCCCC1NC(=O)COC(=O)Cc1ccc(Br)cc1` (stereo not given): the Potency result is “inactive”.

On to `O=C(Nc1cccnc1)c1noc2c1CCCCC2`, for which the Potency entry is “inactive”.

With `CCCC(=O)Nc1nc2ccc(NC(=O)c3c(F)c(F)c(OC)c(F)c3F)cc2s1`, the Potency is 0.651 µM (active).

With `CN(C)c1nc2n(c(=O)n1)CCO2`, the Potency entry was “inactive”.

As for `CCCCn1c(SCC(=O)N2CCC(C(=O)OCC)CC2)nc2cc(S(N)(=O)=O)ccc21`, the Potency result was “inactive”.

`CCN(C(=O)CSc1nnnn1-c1ccc(OC)cc1)C1CCS(=O)(=O)C1` (stereo not given): the Potency entry is “inactive”.

Take `CCOCC(=O)NCc1ccc2c(c1)cc(C)n2C`: the Potency entry was “inactive”.

Regarding `CNC1(c2nnnn2-c2c(C)cccc2C)CCOC(C)(C)C1` (stereo not given), the Potency result is “inactive”.

For the compound `CC1(C)CC(=O)C2=C(C1)NCN(CCCN1CCOCC1)C2`, the Potency entry is “inactive”.

For `O=C1C(=O)N(CCCN2CCOCC2)C(c2ccc([N+](=O)[O-])cc2)/C1=C(\O)c1ccc2c(c1)OCCO2` (stereo not given), the Potency result is “inactive”.

Take `COc1ccc(-c2c(C)cc3oc(=O)cc(-c4ccccc4)c3c2C)cc1OC`: the Potency is 23.1 µM (active).

For `O=S1(=O)N=C(N(CCO)/N=C/c2ccccc2F)c2ccccc21`, the Potency was 0.92 µM (active).

For the compound `O=C(CSc1nnnn1C1CCCC1)N1CCCCC1`, the Potency entry was “inactive”.

Take `COc1ccc(/C=N/Nc2ccccc2C(=O)O)cc1`: the Potency entry is “inactive”.

As to `CCOc1ccc(NC(=O)Cn2c(C)ccc(C#N)c2=O)cc1`, the Potency result is “inactive”.

As for `CCOC(=O)c1ccc(NC(=O)Cn2c(=O)cc(C)c3c(C)nn(-c4cccc(F)c4)c32)cc1`, the Potency was 18.4 µM (active).

Regarding `CCOC(=O)CSc1nnc(CNC(=O)c2cccs2)n1-c1ccccc1`, the Potency result is “inactive”.

Consider `O=C(OCc1cc2ccccc2[nH]c1=O)c1cccnc1`, for which the Potency result was “inactive”.

`O=C(NNC(=O)C1CCCC1)c1ccc(F)cc1`: the Potency entry is “inactive”.

Turning to `CN(C)S(=O)(=O)c1cccc(NC(=O)COC(=O)c2cc(=O)[nH]c(=O)[nH]2)c1`, the Potency result is “inactive”.

In the case of `COc1ccc2c(c1)cc1n2CCN=C1NN`, the Potency result is “inactive”.

For `COc1ccc(C(=O)COC(=O)CCCC(=O)Nc2cc(C(F)(F)F)ccc2Cl)cc1`, the Potency entry is “inactive”.

For `NS(=O)(=O)c1ccc(CNC(=S)NC(=O)c2ccco2)cc1`, the Potency result is “inactive”.

For `COc1cccc(CNn2cn[nH]c2=S)c1OCc1ccccc1`, the Potency entry was “inactive”.

In the case of `O=C(COc1ccc2oc3c(c2c1)CCCC3)Nc1ccccn1`, the Potency entry is “inactive”.

Take `Cc1ccc(OCC(=O)Nc2cccc3c2CCCC3)cc1C`: the Potency result is “inactive”.

Turning to `CCN1CCN(C(=O)CSc2ccc(C)cc2)CC1`, the Potency entry is “inactive”.

Take `O=C1c2ccccc2C(=O)N1CCC(O)C[N+](=O)[O-]` (stereo not given): the Potency result was “inactive”.

As to `COc1ccc2[nH]c(C(=O)Nc3ccccc3Cl)cc2c1`, the Potency entry was “inactive”.

In the case of `CCN(CC(=O)NC(=O)NCc1ccccc1)Cc1nc2ccccc2c(=O)[nH]1`, the Potency entry is “inactive”.

Turning to `O=C(NN=Cc1ccccc1O)NN=Cc1ccccc1O`, the Potency is 5.8 µM (active).

On to `COc1ccc(S(=O)(=O)N2CCCCC2)cc1Br`, for which the Potency entry is “inactive”.

Consider `COc1ccc(N(Cc2cc3cc(OC)ccc3[nH]c2=O)S(C)(=O)=O)cc1`, for which the Potency result was “inactive”.

With `CN(C)CCN(C(=O)C1=COCCO1)c1nc2ccc(Cl)cc2s1`, the Potency entry is “inactive”.

`COc1ccc(C(=O)NCC2CCCO2)cc1S(=O)(=O)NCc1ccc(Cl)cc1` (stereo not given): the Potency entry is “inactive”.

Regarding `O=C(NCc1ccc2c(c1)OCO2)C12CC3CC(CC(C3)C1)C2`, the Potency result is “inactive”.

With `COc1ccc(CCNC2=C(Cl)C(=O)N(Cc3ccccc3)C2=O)cc1OC`, the Potency was 20.6 µM (active).

With `CCCc1ccc(C(O)c2ncc(-c3cccc(OC)c3)[nH]2)cc1` (stereo not given), the Potency is 20.6 µM (active).

`CC(CNC(=O)c1ccc(N)cc1)NC(=O)c1ccc(N)cc1` (stereo not given): the Potency result is “inactive”.

As for `CCCCOc1ccc(NC(=O)c2cc3c(n(-c4ccc(Cl)cc4)c2=O)CCCC3=O)cc1`, the Potency result is “inactive”.

On to `CN(CC(=O)Nc1ccccc1F)CC(=O)Nc1ccccc1Br`, for which the Potency entry was “inactive”.

`Cc1c(CCC(=O)O)c(=O)oc2cc3occ(-c4ccccc4)c3cc12`: the Potency result was “inactive”.

With `O=C(Cn1ncc2c3ccccc3n(Cc3ccccc3)c2c1=O)NC1CCCCCC1`, the Potency is 3.66 µM (active).

Consider `CCOc1ccc(S(=O)(=O)N2CCN(C(=S)NCC3CCCO3)CC2)cc1` (stereo not given), for which the Potency result was “inactive”.

As for `CCCCn1nc(C(=O)N2CCc3ccccc32)c2ccccc2c1=O`, the Potency was 16.4 µM (active).

Take `COCCN1C(=O)C(=O)/C(=C(/O)c2ccc(S(=O)(=O)N3CCOCC3)cc2)C1c1ccc(O)c(OC)c1` (stereo not given): the Potency result was “inactive”.

Turning to `Cc1cccc(-n2ncc(C(=O)N3CCC(C)CC3)c2C2CCN(C(=O)OC(C)(C)C)CC2)c1`, the Potency result is “inactive”.

With `CC(C)c1ccc(N2CC(C(=O)Nc3nccs3)CC2=O)cc1` (stereo not given), the Potency entry is “inactive”.

On to `COc1ccc(-c2ccc(C(=O)NC(C)C)c3occc23)c(C)c1`, for which the Potency is 16.4 µM (active).

Take `COc1ccc(OCCC(=O)c2ccc(OC)cc2)cc1`: the Potency was 2.59 µM (active).

With `CNc1nc(SC)nc(N(C#N)CC(=O)OC)n1`, the Potency entry was “inactive”.

Regarding `CN1CCN(c2ccc(S(=O)(=O)N3CCOCC3)cc2NC(=O)CCc2ccccc2)CC1`, the Potency entry is “inactive”.

Regarding `CCC(=O)Nc1ccc(C)cc1-c1nc2ccccc2n(Cc2ccccc2)c1=O`, the Potency entry was “inactive”.

In the case of `CCOC(=O)c1ccc(NC(=O)C2CC(=O)Nc3nc4ccccc4n32)cc1` (stereo not given), the Potency result was “inactive”.

`CCN(CC(=O)NCc1ccc(Cl)cc1)C(=O)c1c(C)noc1C`: the Potency entry was “inactive”.

For the compound `O=C(Nc1ccc(C2CC2(Cl)Cl)cc1)c1cccc([N+](=O)[O-])c1` (stereo not given), the Potency is 18.4 µM (active).

The values above are taken from PubChem BioAssay AID686978 (National Center for Advancing Translational Sciences (NCATS), 2013).
